Cav32 inh = Cav3.2 calcium influx blockers – cell-based, Fluo-4 calcium fluorescence, FDSS, MLSMR library, primary screen; Cav3.2-expressing cells; stronger effect = lower value; AID 449739, 2010; 100,000 compounds, 4% hits; B-score at 10 µM;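 active means single-dose well whose peak fluorescence ratio is a statistical outlier from its plate by either plate-standardised score or position-corrected B-score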
Ecoli WT expand = growth inhibitors of wild-type E. coli, primary screen, strain BW25113, expanded library, OD600; OD600 absorbance; growth inhibition, % at 100 µM; 98,000 compounds, 0.15% hits;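 active means growth inhibition above about 50% at one test dose, limit read from the data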;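 further: growth measured after 20 h incubation at 37 °C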
CD11b adhes enh = enhancers of CD11b/CD18 adhesion to fibrinogen, primary screen, K562 cells, luminescence; Integrin beta-2 (Homo sapiens) + Integrin alpha-M (Homo sapiens), P05107+P11215; activation, % at 10 µM; 93,000 compounds, 0.07% hits; ATPlite luminescence; AID 1499, 2009;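 active means 10 µM primary screen giving 50% or more activity, confirmed by 40% or more on retest at that dose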
Mac1 fbg inh = inhibitors of CD11b/CD18 adhesion to fibrinogen, primary screen, K562 cells, luminescence; ATPlite luminescence; Mn2+ added to activate the integrin; Integrin beta-2 (Homo sapiens) + Integrin alpha-M (Homo sapiens), P05107+P11215; 93,000 compounds, 0.54% hits; inhibition, % at 10 µM;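 active means primary inhibition of 50% or more at 10 µM, then 40% or more on retest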
Numbers without * were called inactive; . = not tested or not shown. Many of the other results were omitted from the sample, so hits are more common in it than they were.

SMILES	Cav32 inh	Ecoli WT expand	CD11b adhes enh	Mac1 fbg inh
Cc1ccccc1NC(=S)NC(=O)CCc1ccccc1	-4*	5	.	.
NNC1=N[C@H]2CS(=O)(=O)C[C@H]2S1	.	.	-2	-8
O=S(=O)(c1ccccc1)c1nc(-c2ccco2)oc1NCCN1CCOCC1	-2.3	-3	-4	-12
CC(C)(C)OC(=O)NNC(=O)c1ccc(Cl)cc1	0.84	12	0	-21
O=c1ccn(-c2cccc(C(F)(F)F)c2)nc1-c1ccn(-c2ccccc2F)n1	-8*	6	.	.
COc1ccc(F)cc1CN1CCN(c2cc(C)nc3c4c(C)cc(C)nc4nn23)CC1	-7.8*	2	0	2
CC1=C(C(=O)Nc2ccccc2)C(c2ccco2)C(C#N)=C(SCC(=O)Nc2cccc(C)c2C)N1 (centres undefined)	-5.4*	-18	9	15
Cc1ccnc(NS(=O)(=O)c2ccc(NC(=O)c3c(-c4ccccc4Cl)noc3C)cc2)n1	-0.38	.	.	.
CCNc1c2c3c(cccc3n(C)c1=O)C(=O)c1ccccc1-2	-9.2*	-1	-5	3
Clc1ccc2nc(SCc3nnc(-c4ccccc4)o3)[nH]c2c1	.	3	-2	-2
COc1ccc(CNc2oc(Cc3cccc4ccccc34)nc2C#N)cc1	-7*	-21	0	27
Cc1ccc2nc(-c3cccnc3SCC(=O)N3c4ccccc4CC3C)[nH]c2c1 (centres undefined)	-4.4*	8	1	0
COc1cccc(N2[C@@H](CC(=O)O)c3cc(C(F)(F)F)ccc3S2(=O)=O)c1	-0.93	.	.	.
CC(C)=CC1C=C(C)C(C)C2C(=O)NNC(=O)C12 (centres undefined)	-0.0097	1	-1	-47
COc1ccc(C(=O)N(Cc2nc(-c3ccc(C)cc3)no2)C2CCCCC2)cc1OC	-4*	2	3	-7
O=S(=O)(NCC1CCCO1)c1ccc(S(=O)(=O)N(Cc2ccccc2F)C2CCCCC2)cc1 (centres undefined)	0.41	.	.	.
CCOc1ccc(CN(CCC#N)C(=S)NC(=O)c2ccccc2)cc1	.	.	3	-6
C=Cn1ccnc1P(=S)(c1ccc2c(c1)c1ccccc1n2CC)c1nccn1C=C	-5.2*	-11	1	11
Cc1ccc(C(=O)NCCSc2c(C)[nH]c3ccccc23)cc1[N+](=O)[O-]	-6.9*	.	.	.
Cc1cc(C)c(S(=O)(=O)N2CCCCC2)c(C)c1N(C)S(=O)(=O)c1ccccc1	-4.3*	-5	.	.
O=C1CCCc2oc3ccc(O)cc3c21	0.024	.	.	.
CCOc1ccc(NS(=O)(=O)c2ccc(SC)cc2)cc1	-5.9*	-9	.	.
COc1ccc(C)cc1NC(=O)CN(Cc1nnc(-c2ccc(Cl)cc2)o1)C1CCCC1	-4.2*	-14	3	15
COC(=O)C1=C(COc2ccccc2)NC(=O)NC1c1ccc2ccccc2c1 (centres undefined)	-0.021	.	.	.
NC(=O)C1=C[C@@H](c2csc3ccccc23)C[C@@H](OCCCCO)O1	1.2	.	.	.
SMILES	Cav32 inh	Ecoli WT expand	CD11b adhes enh	Mac1 fbg inh
CCn1nc(C)c(/C=N/NC(=O)c2ccc3c(c2)c(C)c(C)n3Cc2ccccc2)c1C	-6.2*	-7	1	8
C#CCNC(=O)C1=C[C@@H](c2ccc(Br)cc2)C[C@@H](OCCCCO)O1	0.071	.	.	.
Cc1cc(C2=NNC(=NC3CC3)SC2)c(C)n1-c1ccccc1	.	.	-5	98*
COc1ccc(-c2csc(NC(CO)c3nc4ccccc4n3CCCO)n2)cc1 (centres undefined)	-0.015	.	.	.
O=C(NNC(=S)NC(=O)c1sc2ccccc2c1Cl)c1ccc(Cl)cc1	.	.	8	1
CCOC(=O)Cc1csc(NC(=O)c2cccs2)n1	-5.4*	-1	0	-1
COCOc1ccc(-c2oc3c(C/C=C(\C)CCC=C(C)C)ccc(O)c3c(=O)c2OCOC)c(OCOC)c1	-1.8	.	.	.
CCc1ccc(C(=O)COC(=O)c2cnccn2)cc1	0.99	8	-4	14
Cc1nnc(SCCn2c(N(C)Cc3ccccc3)nc3c2c(=O)n(C)c(=O)n3C)s1	0.56	.	.	.
O=C(CNS(=O)(=O)c1ccc(Br)s1)N1CCCC1	-0.79	-3	-4	-12
O=C(Nc1ccccc1-c1ccccc1)c1ccc(Br)o1	-3.9*	-7	0	-5
